Results filed as inconclusive are left out. Active and inactive are the calls of the source.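 How the source made its calls, unless noted: active means binding below the plate cutoff, the plate median minus 3 SD, with a reading above zero; inconclusive means below the plate cutoff but reading exactly zero; inactive means the rest.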
Key:
[1] = rapamycin-like changes in RPL19A-GFP expression – cell-based, S. cerevisiae, multiplex flow cytometry, primary screen (AID 1862; in the data active means percent of DMSO control GFP below about 86%;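 further: lower values mimic rapamycin by blocking the RPL19A rise seen in DMSO cells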); details: S. cerevisiae RPL19A-GFP strain, flow cytometry fluorescence, 3 h; at 10 µM; stronger effect = lower value
[2] = TOR pathway GLN3 branch reporter MEP2-GFP changes – S. cerevisiae, multiplex flow cytometry, primary screen (AID 1867;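 active means GFP response, as percent of the DMSO control, above the screen-wide mean plus 3 SD, about 139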;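 further: median GFP channel fluorescence of barcode-gated MEP2-GFP cells measured by flow cytometry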); details: S. cerevisiae MEP2-GFP strain, 3 h, at 10 µM, stronger effect = higher value, 100% means same as DMSO wells
[3] = TOR pathway RTG branch CIT2 reporter changes – S. cerevisiae, GFP fusion, multiplex flow cytometry, primary screen (AID 1870;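 active means percent response above a set limit, the screen-wide mean plus 3 SD, cut at about 130% in these data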;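 further: barcoded CIT2-GFP strain pooled with four other GFP strains with rapamycin as positive control; median GFP fluorescence per well over plate mean of DMSO wells so 100% = DMSO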); details: S. cerevisiae CIT2-GFP expression, 3 h, at 10 µM, stronger effect = higher value
[4] = TOR pathway LAP4-GFP level changes – S. cerevisiae, multiplex flow cytometry, primary screen (AID 1873;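 active means GFP signal, as percent of the solvent control, above the screen mean plus 3 SD, about 149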); details: S. cerevisiae LAP4-GFP expression, 3 h, at 10 µM, stronger effect = higher value
[5] = yeast AGP1-GFP level changes, GLN3 branch – cell-based, multiplex flow cytometry, S. cerevisiae, primary screen (AID 1887;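 active means GFP signal above the screen-wide mean plus 3 SD, that is over about 124.5% of the solvent control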;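 further: AGP1-GFP fusion strain of S. cerevisiae within a five-strain barcoded multiplex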); details: 3 h, at 10 µM, stronger effect = higher value
[6] = reduced mouse 2C T cell binding to pMHC/ICAM-1 vesicles – MLPCN validation set, flow cytometry, LFA-1/ICAM-1 modulator project, pilot screen (AID 2523;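 active means response below a set limit, under 55% cells CD8-positive and vesicle-bound, and CD8 cells' 90th-percentile brightness under 279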;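 on vesicle binding response: mean PE anti-B7-1 fluorescence of CD8+ cells relative to row control; 100% = QL9-loaded vesicles with DMSO vehicle in the same plate row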); details: 2C mouse CD8+ T cells, at 7 µM, stronger effect = lower value; double positive events: measured here: CD8+/vesicle+ event percentage
[7] = biological target: Integrin beta-1 (Homo sapiens) + Integrin alpha-4 (Homo sapiens) (UniProt P13612+P05556); assay: alpha4beta1 integrin LIBS antibody binding reduction – U937 cells, HUTS-21 mAb, flow cytometry, validation set, VLA-4 allosteric modulator project, pilot screen (AID 2674;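 active means inhibition above 50%, about 3 SD of the validation set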;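 further: antibody binding induced by the VLA-4 ligand LDV present at three times its Kd; 0% = LDV ligand with antibody and no compound and 100% = antibody without LDV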); details: HUTS-21 LIBS mAb binding, at 6.7 µM, stronger effect = higher value, binding induced by LDV ligand
Integrin beta-1 (Homo sapiens) + Integrin alpha-4 (Homo sapiens), sequence (P05556 whole entry, looked up): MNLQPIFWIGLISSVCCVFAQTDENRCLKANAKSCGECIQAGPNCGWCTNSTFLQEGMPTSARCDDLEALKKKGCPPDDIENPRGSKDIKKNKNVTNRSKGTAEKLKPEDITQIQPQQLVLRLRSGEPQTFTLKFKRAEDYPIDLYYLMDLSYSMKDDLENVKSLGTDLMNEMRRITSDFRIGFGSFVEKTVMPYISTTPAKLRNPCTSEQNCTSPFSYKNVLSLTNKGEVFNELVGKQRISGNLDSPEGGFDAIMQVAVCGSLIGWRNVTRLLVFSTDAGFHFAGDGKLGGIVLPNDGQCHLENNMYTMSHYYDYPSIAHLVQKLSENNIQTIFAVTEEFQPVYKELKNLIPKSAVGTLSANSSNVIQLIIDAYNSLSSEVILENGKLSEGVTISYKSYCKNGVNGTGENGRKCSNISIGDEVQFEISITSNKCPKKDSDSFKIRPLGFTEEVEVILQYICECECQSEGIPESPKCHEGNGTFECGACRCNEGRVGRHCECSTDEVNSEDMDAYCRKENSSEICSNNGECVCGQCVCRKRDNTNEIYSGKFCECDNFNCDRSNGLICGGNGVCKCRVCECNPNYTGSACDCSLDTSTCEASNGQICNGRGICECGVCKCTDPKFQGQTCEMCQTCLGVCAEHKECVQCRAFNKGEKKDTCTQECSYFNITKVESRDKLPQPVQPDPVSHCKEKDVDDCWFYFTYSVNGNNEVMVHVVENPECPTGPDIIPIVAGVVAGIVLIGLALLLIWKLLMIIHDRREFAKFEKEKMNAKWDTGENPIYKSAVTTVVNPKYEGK
Integrin beta-1 (Homo sapiens) + Integrin alpha-4 (Homo sapiens), sequence (P13612 whole entry, looked up): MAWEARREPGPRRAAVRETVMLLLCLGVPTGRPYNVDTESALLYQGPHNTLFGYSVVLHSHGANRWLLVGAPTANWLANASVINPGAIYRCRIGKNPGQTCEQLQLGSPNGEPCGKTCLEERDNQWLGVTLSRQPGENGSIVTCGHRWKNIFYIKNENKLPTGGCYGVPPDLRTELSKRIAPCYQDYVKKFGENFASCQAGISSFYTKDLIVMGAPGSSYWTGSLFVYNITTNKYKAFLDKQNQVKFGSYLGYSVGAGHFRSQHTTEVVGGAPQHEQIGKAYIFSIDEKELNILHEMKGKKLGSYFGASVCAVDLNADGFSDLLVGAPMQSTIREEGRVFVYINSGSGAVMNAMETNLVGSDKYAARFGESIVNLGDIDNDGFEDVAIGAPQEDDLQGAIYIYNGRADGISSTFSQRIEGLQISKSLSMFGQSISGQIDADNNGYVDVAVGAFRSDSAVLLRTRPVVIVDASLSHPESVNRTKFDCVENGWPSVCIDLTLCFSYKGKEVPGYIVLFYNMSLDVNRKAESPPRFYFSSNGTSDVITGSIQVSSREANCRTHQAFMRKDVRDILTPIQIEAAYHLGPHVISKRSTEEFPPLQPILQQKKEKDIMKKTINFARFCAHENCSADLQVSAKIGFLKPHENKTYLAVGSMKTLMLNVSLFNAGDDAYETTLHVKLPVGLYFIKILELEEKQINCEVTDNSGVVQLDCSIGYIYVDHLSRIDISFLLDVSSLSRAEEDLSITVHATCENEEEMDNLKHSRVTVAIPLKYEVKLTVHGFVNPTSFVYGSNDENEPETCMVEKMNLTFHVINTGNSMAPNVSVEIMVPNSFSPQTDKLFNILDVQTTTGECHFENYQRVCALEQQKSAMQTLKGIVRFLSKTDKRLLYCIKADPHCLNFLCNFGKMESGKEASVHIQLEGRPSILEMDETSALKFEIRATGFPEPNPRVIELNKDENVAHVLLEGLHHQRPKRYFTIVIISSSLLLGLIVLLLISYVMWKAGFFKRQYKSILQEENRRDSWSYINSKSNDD

[8] = calorie-restriction mimetic ROS inhibitors, yeast – validation compound set, pilot screen (AID 2706;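 active means superoxide response below 65% of plate, a cut near 3 SD across the whole screen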;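 further: yeast exposed to compound for one week at 30 degrees C before staining; 100% = mean of all compound wells on the same plate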); details: S. cerevisiae aging, superoxide DHE fluorescence; at 10 µM; stronger effect = lower value
[9] = biological target: Beta-adrenergic receptor kinase 1 (Homo sapiens) (UniProt P25098); assay: GRK2 binders displacing RNA aptamer, biochemical, validation, human GRK2, bead flow cytometry (AID 488806;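 active means aptamer binding inhibition above 30%, about 3 SD of noise from non-fluorescent compounds; inactive means inhibition at or below 30%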); details: bead-bound GRK2, FAM-aptamer displacement, at 10 µM, stronger effect = higher value
Beta-adrenergic receptor kinase 1 (Homo sapiens), sequence (P25098 whole entry, looked up): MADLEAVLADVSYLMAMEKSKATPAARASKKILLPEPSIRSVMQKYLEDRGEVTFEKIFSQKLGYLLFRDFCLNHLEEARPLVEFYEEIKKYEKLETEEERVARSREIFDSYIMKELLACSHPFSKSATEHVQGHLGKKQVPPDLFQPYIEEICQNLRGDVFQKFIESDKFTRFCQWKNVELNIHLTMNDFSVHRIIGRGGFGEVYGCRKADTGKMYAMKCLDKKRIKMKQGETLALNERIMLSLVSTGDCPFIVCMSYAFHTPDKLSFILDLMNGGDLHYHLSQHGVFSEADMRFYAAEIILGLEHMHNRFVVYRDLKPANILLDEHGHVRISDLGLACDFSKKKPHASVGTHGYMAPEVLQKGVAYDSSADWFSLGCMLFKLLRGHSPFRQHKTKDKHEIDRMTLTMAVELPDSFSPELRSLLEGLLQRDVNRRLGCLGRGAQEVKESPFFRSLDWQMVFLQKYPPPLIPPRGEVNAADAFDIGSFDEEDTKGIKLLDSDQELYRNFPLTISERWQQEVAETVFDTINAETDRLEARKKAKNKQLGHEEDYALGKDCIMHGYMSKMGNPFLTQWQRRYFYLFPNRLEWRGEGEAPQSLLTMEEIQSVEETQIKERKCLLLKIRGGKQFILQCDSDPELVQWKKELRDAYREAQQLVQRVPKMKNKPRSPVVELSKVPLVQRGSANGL

[10] = biological target: Beta-2 adrenergic receptor (Homo sapiens) (UniProt P07550); assay: agonist-induced loss of surface beta2AR – cell-based, FAP fluorogen, flow cytometry, validation set, pilot screen (AID 504459;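 active means percent response above 42, roughly 3 SD of non-fluorescent test compounds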;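 further: agonist-driven loss of surface beta2AR via internalization measured by FAP dye flow cytometry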); details: Am2.2-beta2AR cells, at 10 µM, stronger effect = higher value
Beta-2 adrenergic receptor (Homo sapiens), sequence (P07550 whole entry, looked up): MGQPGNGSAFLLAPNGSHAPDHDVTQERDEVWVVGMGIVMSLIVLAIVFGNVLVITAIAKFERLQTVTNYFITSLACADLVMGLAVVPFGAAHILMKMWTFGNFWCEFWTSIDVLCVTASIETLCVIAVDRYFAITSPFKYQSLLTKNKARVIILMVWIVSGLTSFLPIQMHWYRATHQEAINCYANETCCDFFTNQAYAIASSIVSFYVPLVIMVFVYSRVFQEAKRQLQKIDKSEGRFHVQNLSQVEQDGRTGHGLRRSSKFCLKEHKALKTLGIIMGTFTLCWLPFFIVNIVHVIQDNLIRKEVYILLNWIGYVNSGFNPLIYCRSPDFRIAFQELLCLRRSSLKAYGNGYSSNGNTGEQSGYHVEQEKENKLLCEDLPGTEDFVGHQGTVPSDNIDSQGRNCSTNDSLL

[11] = biological target: AP-2 complex subunit beta (Homo sapiens) (UniProt P63010); assay: beta-arrestin/AP2 interaction blockers – biochemical, validation set, GST-AP2 beads, flow cytometry, pilot screen (AID 504541;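 active means inhibition above 54%, about 3 SD of non-fluorescent compounds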;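 further: AP2 carries R879A mutation and is captured from E. coli lysate; bead-bound FITC arrestin peptide fluorescence measuring arrestin peptide binding to AP2; 0% = DMSO wells and 100% = excess unlabeled arrestin peptide control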); details: FITC arrestin peptide, at 10 µM, stronger effect = higher value, AP2 beta2 appendage fragment, R879A mutant
AP-2 complex subunit beta (Homo sapiens), sequence (P63010 whole entry, looked up, the tested form may be a part, one chain of several): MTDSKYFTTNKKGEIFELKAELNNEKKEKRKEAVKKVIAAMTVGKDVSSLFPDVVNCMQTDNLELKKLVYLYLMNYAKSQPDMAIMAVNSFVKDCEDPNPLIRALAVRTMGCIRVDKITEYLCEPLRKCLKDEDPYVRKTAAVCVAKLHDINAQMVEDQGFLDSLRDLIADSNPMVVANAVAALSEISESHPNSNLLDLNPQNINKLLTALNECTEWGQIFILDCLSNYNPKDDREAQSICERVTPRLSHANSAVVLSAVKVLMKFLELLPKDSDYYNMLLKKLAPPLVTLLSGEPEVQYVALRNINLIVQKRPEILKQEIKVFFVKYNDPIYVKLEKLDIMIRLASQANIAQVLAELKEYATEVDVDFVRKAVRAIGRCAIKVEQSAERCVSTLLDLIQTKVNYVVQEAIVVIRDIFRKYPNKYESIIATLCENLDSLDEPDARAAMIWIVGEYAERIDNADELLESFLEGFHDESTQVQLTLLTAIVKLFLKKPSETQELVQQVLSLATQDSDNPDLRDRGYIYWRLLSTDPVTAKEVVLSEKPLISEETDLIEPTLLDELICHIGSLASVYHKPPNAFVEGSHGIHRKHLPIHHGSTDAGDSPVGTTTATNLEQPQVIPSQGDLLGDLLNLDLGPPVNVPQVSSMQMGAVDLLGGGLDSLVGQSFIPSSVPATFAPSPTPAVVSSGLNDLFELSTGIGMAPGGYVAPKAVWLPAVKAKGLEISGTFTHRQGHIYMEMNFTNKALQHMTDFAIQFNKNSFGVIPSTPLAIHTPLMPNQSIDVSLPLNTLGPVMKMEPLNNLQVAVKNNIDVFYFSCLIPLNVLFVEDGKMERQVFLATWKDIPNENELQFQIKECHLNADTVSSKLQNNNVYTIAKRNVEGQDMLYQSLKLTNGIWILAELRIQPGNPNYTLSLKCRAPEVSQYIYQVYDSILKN

[12] = cytosolic pH regulators acting via V-ATPase – S. cerevisiae, pHLuorin, HTS validation (AID 504600; in the data active means response above about 15%;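 further: plate controls were DMSO for no effect and reference compound for full effect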); details: V-ATPase proton transport, at 10 µM, stronger effect = higher value
[13] = tested on: anti-desmoglein-3 scFv antibody binding to human DSG3; assay: blockers of pathogenic pemphigus antibody–desmoglein-3 binding – biochemical, validation compound set, bead-based, flow cytometry, pilot screen (AID 588368); details: Protein G beads, DSG3-Fc, scFv-GFP binding, at 10 µM, stronger effect = lower value;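 further: signal is the median channel fluorescence of bead-bound GFP antibody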
[14] = Nile Red efflux blockade in pump-expressing yeast – validation compound set, multiplex, phenotypic, pilot screen (AID 588506;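 active means efflux inhibition above 0.42, the validation set average plus 4 SD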;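 further: Nile Red retained in cells so higher fluorescence means more efflux inhibition; 0 = negative control wells and 1 = enniatin B 25 µM full block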); details: S. cerevisiae pump-expressing triplex, Nile Red efflux flow cytometry; at 10 µM; stronger effect = higher value; the pumps come from Candida albicans
[15] = biological target: ATP-binding cassette sub-family B member 6 (Homo sapiens) (UniProt Q9NP58); assay: blockers of ABCB6-driven porphyrin uptake – K562-ABCB6 cells, flow cytometry, validation set, pilot screen (AID 588550;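 active means inhibition above the screen-wide mean plus 3 SD, about 51%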;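 further: 0% = DMSO wells and 100% = benzethonium chloride 70 µM positive control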); details: K562-ABCB6 porphyrin accumulation, 1 h, at 10 µM, stronger effect = higher value
ATP-binding cassette sub-family B member 6 (Homo sapiens), sequence (Q9NP58 whole entry, looked up): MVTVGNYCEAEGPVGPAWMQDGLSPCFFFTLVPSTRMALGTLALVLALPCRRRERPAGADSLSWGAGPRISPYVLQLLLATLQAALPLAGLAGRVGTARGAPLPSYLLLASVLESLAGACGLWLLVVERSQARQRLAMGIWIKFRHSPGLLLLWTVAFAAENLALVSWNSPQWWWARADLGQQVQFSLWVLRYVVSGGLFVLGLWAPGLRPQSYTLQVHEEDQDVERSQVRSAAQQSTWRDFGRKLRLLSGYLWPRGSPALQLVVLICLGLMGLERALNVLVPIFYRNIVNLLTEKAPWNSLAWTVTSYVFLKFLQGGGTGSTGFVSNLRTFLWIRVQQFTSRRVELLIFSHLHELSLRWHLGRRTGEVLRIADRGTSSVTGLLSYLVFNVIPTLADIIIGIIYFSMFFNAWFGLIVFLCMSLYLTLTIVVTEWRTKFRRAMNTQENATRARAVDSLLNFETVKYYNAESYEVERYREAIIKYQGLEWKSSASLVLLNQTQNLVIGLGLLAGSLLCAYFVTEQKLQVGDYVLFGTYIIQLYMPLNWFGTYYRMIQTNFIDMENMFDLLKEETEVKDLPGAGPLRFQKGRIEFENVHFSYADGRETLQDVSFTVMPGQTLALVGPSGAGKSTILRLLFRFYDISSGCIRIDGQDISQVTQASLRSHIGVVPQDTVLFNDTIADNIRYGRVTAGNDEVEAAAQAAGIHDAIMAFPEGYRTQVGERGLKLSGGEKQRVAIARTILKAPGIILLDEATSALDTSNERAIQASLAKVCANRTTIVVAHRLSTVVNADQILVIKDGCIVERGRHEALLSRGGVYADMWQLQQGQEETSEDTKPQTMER

[16] = AML differentiation inducers, ER-HoxA9 marrow cells – cell-based, GFP/MAC1 double positive, flow cytometry, validation set, primary screen (AID 588685;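 active means differentiation response of at least 50%, scaled between solvent and reference control, from cells with both markers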;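 further: compound exposure lasts four days before antibody staining and flow analysis; 0% = DMSO wells and 100% = 5 µM fulvestrant positive control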); details: stronger effect = higher value, normalized: vehicle 0, fulvestrant 100

COc1cc(C2NCCc3c2[nH]c2ccccc32)ccc1OC(C)C (configuration not stated)
58.1%: double positive events [6]
inactive: percent of DMSO control GFP [1] 105% | GFP response vs DMSO [2] 103% | percent response of DMSO control [3] 106% | GFP response vs DMSO [4] 90.4% | GFP response, % of DMSO [5] 104% | vesicle binding response [6] 85.7% | inhibition [7] 5.61% | superoxide response (% of plate) [8] 95.7% | aptamer binding inhibition [9] 0% | response [10] 9.28% | inhibition [11] 1.29% | response [12] 0.8% | binding (% of control) [13] 104% | efflux inhibition (fraction of control) [14] 0.08 | inhibition [15] 9% | differentiation response [16] -10.4%

O=c1oc2c(CN3CCCCC3)c(O)ccc2c2c1CCCCC2
inactive: percent of DMSO control GFP [1] 102% | GFP response vs DMSO [2] 102% | percent response of DMSO control [3] 102% | GFP response vs DMSO [4] 107% | GFP response, % of DMSO [5] 107% | vesicle binding response [6] 136% | inhibition [7] 6.95% | superoxide response (% of plate) [8] 102% | aptamer binding inhibition [9] 1% | response [10] -8.88% | inhibition [11] -7.24% | response [12] 3.83% | binding (% of control) [13] 96.4% | efflux inhibition (fraction of control) [14] -0.16 | inhibition [15] 4% | differentiation response [16] 8.59%
59.1%: double positive events [6]

CN(C)CCC(c1ccccc1)c1ccccn1 (configuration not stated)
64.9%: double positive events [6]
inactive: percent of DMSO control GFP [1] 97.2% | GFP response vs DMSO [2] 130% | percent response of DMSO control [3] 97.9% | GFP response vs DMSO [4] 83.6% | GFP response, % of DMSO [5] 86.1% | vesicle binding response [6] 139% | inhibition [7] 14.2% | superoxide response (% of plate) [8] 93.1% | aptamer binding inhibition [9] 3% | response [10] -2.11% | inhibition [11] -9.57% | response [12] -0.43% | binding (% of control) [13] 97.8% | efflux inhibition (fraction of control) [14] -0.35 | inhibition [15] 12% | differentiation response [16] 8.19%

NC(N)=NC(N)=Nc1ccc2ccccc2c1
58.7%: double positive events [6]
inactive: percent of DMSO control GFP [1] 102% | GFP response vs DMSO [2] 97.4% | percent response of DMSO control [3] 104% | GFP response vs DMSO [4] 85.4% | GFP response, % of DMSO [5] 95.8% | vesicle binding response [6] 183% | inhibition [7] 3.67% | superoxide response (% of plate) [8] 106% | aptamer binding inhibition [9] 1% | response [10] 18% | inhibition [11] 16% | response [12] -3.32% | binding (% of control) [13] 97.8% | efflux inhibition (fraction of control) [14] -0.21 | inhibition [15] -3% | differentiation response [16] -0.8%

COc1ccc(C2NCCC3(O)CCCCC23)c(OC)c1OC (configuration not stated)
inactive: percent of DMSO control GFP [1] 98.8% | GFP response vs DMSO [2] 99.6% | percent response of DMSO control [3] 93.9% | GFP response vs DMSO [4] 107% | GFP response, % of DMSO [5] 97.4% | vesicle binding response [6] 199% | inhibition [7] -11.3% | superoxide response (% of plate) [8] 105% | aptamer binding inhibition [9] 1% | response [10] -8.95% | inhibition [11] 10.4% | response [12] -2.26% | binding (% of control) [13] 102% | efflux inhibition (fraction of control) [14] -0.06 | inhibition [15] 6% | differentiation response [16] -18.4%
57.7%: double positive events [6]

Cc1ccccc1C(=O)NNc1ncnc2c1cnn2C
64.9%: double positive events [6]
inactive: percent of DMSO control GFP [1] 104% | GFP response vs DMSO [2] 103% | percent response of DMSO control [3] 91.2% | GFP response vs DMSO [4] 103% | GFP response, % of DMSO [5] 112% | vesicle binding response [6] 146% | inhibition [7] 3.99% | superoxide response (% of plate) [8] 104% | aptamer binding inhibition [9] -2% | response [10] -18.4% | inhibition [11] 15.7% | response [12] -4.35% | binding (% of control) [13] 107% | efflux inhibition (fraction of control) [14] 0.08 | inhibition [15] -17% | differentiation response [16] 6.83%
